Experimental findings from PubChem BioAssay (EPA / NIEHS) are described below.

The nature of experiment [1]: ATG_DR4_LXR_CIS: Attagene CIS-FACTORIAL HepG2 Assay for human Liver X Receptor (LXR), DR4 submotif (AID 2282929). Conditions: HepG2 Attagene DR4 cis-reporter, mRNA transcription; actives raise or lower the signal. The method in brief: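 Endogenous factor activity at a DR4 cis-element is read as reporter mRNA in transiently transfected HepG2 cells. Exposure lasts 24 h; transcripts are amplified, fluorescently labelled and sized by capillary electrophoresis, with DMSO as baseline.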

The target of experiment [2] is Aryl hydrocarbon receptor (Homo sapiens) (UniProt P35869). Kind of experiment: ATG_Ahr_CIS: Attagene CIS-FACTORIAL HepG2 Assay for human Aryl Hydrocarbon Receptor (Ahr) (AID 2282930). The following applies: HepG2 AhR cis-factorial reporter transcription; actives raise or lower the signal. The method in brief: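 Following 24 h of chemical dosing, transfected HepG2 liver cells with cis-driven reporter units were lysed for RNA; reporter mRNA was quantified via RT-PCR and capillary electrophoresis, and responses fitted bidirectionally from DMSO.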
Chain of Aryl hydrocarbon receptor (Homo sapiens) (P35869 whole entry, looked up): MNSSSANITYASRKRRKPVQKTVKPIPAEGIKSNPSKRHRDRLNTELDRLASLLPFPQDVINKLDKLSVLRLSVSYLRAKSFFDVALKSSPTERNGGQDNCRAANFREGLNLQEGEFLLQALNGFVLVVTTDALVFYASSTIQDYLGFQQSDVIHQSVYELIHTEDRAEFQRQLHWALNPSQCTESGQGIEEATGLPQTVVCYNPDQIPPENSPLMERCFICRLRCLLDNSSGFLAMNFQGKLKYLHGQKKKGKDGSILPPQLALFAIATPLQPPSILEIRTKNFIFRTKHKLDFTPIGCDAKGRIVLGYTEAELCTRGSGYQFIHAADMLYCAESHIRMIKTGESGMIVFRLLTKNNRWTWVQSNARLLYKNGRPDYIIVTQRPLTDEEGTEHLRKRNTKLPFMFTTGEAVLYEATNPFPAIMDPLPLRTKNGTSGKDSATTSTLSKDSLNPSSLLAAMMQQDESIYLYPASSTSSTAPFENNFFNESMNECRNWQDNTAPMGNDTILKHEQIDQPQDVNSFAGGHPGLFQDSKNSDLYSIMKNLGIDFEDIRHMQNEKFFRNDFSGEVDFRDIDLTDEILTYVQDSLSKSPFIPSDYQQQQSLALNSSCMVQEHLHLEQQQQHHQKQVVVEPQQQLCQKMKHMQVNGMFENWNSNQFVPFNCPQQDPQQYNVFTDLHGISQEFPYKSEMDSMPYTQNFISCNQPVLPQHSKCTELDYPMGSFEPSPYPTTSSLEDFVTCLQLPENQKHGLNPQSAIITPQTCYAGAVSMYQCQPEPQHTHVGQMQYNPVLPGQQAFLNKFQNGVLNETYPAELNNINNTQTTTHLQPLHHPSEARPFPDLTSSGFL

Experiment [3] is described as follows: ATG_AP_1_CIS: Attagene CIS-FACTORIAL HepG2 Assay for human Activator Protein 1 (AP-1) (AID 2282931). Conditions: HepG2 Attagene cis-factorial AP-1 reporter mRNA; actives raise or lower the signal. The method in brief:
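Fluorescence of labelled PCR fragments separated by capillary electrophoresis gives reporter mRNA levels. HepG2 with transfected cis-regulated reporter units, 24 h exposure; DMSO serves as baseline for bidirectional curve fits.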

The nature of experiment [4]: ATG_AP_2_CIS: Attagene CIS-FACTORIAL HepG2 Assay for human Activator Protein 2 (AP-2) (AID 2282932). The following applies: HepG2 AP-2 cis-reporter, Attagene transcription factor profiling; actives raise or lower the signal. The method in brief:
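Cells (HepG2) transfected with promoter-driven reporter constructs, treated 24 h. Total RNA reverse-transcribed, reporter cDNA PCR-amplified, FAM-labelled by primer extension, digested, resolved by capillary electrophoresis. Activity fitted both directions versus DMSO.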

Experiment [5] is described as follows: ATG_BRE_CIS: Attagene CIS-FACTORIAL HepG2 Assay for human Bone Morphogenetic Protein (BMP) Response Element (BRE) (AID 2282933). Conditions: HepG2 BMP response element reporter, Attagene transcription factor profiling; actives raise or lower the signal. The method in brief:
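HepG2 cells transiently transfected with multiplexed cis-element reporter units were dosed with chemical for 24 h. Reporter mRNA was measured by RT-PCR with fluorescent labelling, HpaI digestion and capillary electrophoresis; bidirectional fitting relative to DMSO.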

Experiment [6] deals with Transcription factor E2F1 (Homo sapiens) (UniProt Q01094). Kind of experiment: ATG_E2F_CIS: Attagene CIS-FACTORIAL HepG2 Assay for human E2F Transcription Factor 1 (AID 2282935). The following applies: HepG2 Attagene cis-reporter, E2F reporter RNA transcripts; actives raise or lower the signal. The method in brief:
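First, HepG2 cells were transfected with reporter transcription units. Next, they were dosed for 24 h. Then RNA was isolated, converted to cDNA, PCR-amplified, FAM-labeled, HpaI-digested and analyzed by capillary electrophoresis.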

A short description of experiment [7]: ATG_E_Box_CIS: Attagene CIS-FACTORIAL HepG2 Assay for human Enhancer Box (E-box) (AID 2282936). Conditions: HepG2 E-box cis-reporter transcription, actives raise or lower the signal. The method in brief: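 Endogenous transcription factor activity was sensed in human HepG2 liver cells through transfected cis-promoter reporter units. After 24 h of dosing, total RNA was reverse-transcribed and reporter cDNA resolved by capillary electrophoresis.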

A short description of experiment [8]: ATG_M_61_CIS: Attagene CIS-FACTORIAL HepG2 Assay for M61 Transcription Factor (Internal Marker) (AID 2282937). The following applies: HepG2 Attagene CIS-FACTORIAL M61 internal marker reporter; actives raise or lower the signal. The method in brief:
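This endpoint serves as an internal background control within a multiplexed HepG2 cis-reporter panel. Cells are exposed for 24 h; reporter mRNA is amplified, fluorescently labelled and sized by capillary electrophoresis, with DMSO as negative control.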

Experiment [9] in a line: ATG_EGR_CIS: Attagene CIS-FACTORIAL HepG2 Assay for human Early Growth Response 1 (EGR1) (AID 2282938). The following applies: HepG2 Attagene CIS-FACTORIAL EGR reporter mRNA; actives raise or lower the signal. The method in brief:
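HepG2, transient MRTU transfection (cis promoters), 24 h compound. RNA → RT (oligo-dT) → PCR → 6-FAM labelling → HpaI cut → CE fluorescence. Bidirectional fit, DMSO baseline.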

Experiment [10] in a line: ATG_M_19_CIS: Attagene CIS-FACTORIAL HepG2 Assay for M19 Transcription Factor (Internal Marker) (AID 2282939). The following applies: HepG2 Attagene CIS-FACTORIAL M19 internal marker reporter; actives raise or lower the signal. The method in brief:
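HepG2 cells transiently transfected with cis-regulated multiple reporter transcription units were dosed for 24 h; reporter mRNA was quantified by RT-PCR, 6-FAM primer-extension labelling, HpaI digestion and capillary electrophoresis, with bidirectional fitting against DMSO baseline.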

Experiment [11] is described as follows: ATG_ERE_CIS: Attagene CIS-FACTORIAL HepG2 Assay for Estrogen Response Element (ERE) (AID 2282940). The following applies: HepG2 ERE cis-reporter, Attagene RNA transcript; actives raise or lower the signal. The method in brief: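 HepG2 cells transiently transfected with cis-promoter-driven multiplexed reporter transcription units report endogenous TF activity. After 24 h compound exposure, reporter mRNA is quantified by RT-PCR with capillary electrophoresis fluorescence; bidirectional fitting versus DMSO baseline.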

Experiment [12] concerns the target Hepatocyte nuclear factor 3-beta (Homo sapiens) (UniProt Q9Y261). As to the kind of experiment: ATG_FoxA2_CIS: Attagene CIS-FACTORIAL HepG2 Assay for human Forkhead box A2 (FOXA2) (AID 2282942). The following applies: HepG2 cis-reporter transcription factor activity, 24 h; actives raise or lower the signal. The method in brief:
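Cells: HepG2, transient multiplex reporter transfection. Exposure 24 h. Detection: reporter-specific RT-PCR, fluorescent labelling, restriction digest, capillary electrophoresis. Analysis: bidirectional curve fit, DMSO as negative control.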

Experiment [13] is described as follows: ATG_FoxO_CIS: Attagene CIS-FACTORIAL HepG2 Assay for human Forkhead box O (FoxO) (AID 2282943). The following applies: HepG2 Attagene cis-reporter, FoxO element, mRNA; actives raise or lower the signal. The method in brief: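 24 h chemical exposure, HepG2 with transient cis-MRTU transfection. RNA extraction, oligo(dT) RT, reporter-specific PCR, primer-extension labelling, HpaI digestion, CE fragment analysis; bidirectional fit, DMSO baseline.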

The nature of experiment [14]: ATG_GATA_CIS: Attagene CIS-FACTORIAL HepG2 Assay for human GATA Binding Protein (AID 2282944). Conditions: HepG2 GATA cis-element reporter, Attagene multiplex mRNA; actives raise or lower the signal. The method in brief:
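HepG2 cells transiently transfected with multiplexed cis-element reporter units reflecting endogenous transcription factor activity; reporter mRNA measured after 24 h dosing by RT-PCR, 6-FAM labeling, HpaI digestion and capillary electrophoresis. Bidirectional fitting versus DMSO baseline.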

Experiment [15] in a line: ATG_GLI_CIS: Attagene CIS-FACTORIAL HepG2 Assay for human Zinc Finger Protein GLI1 (AID 2282945). The following applies: HepG2, Attagene cis-factorial reporter mRNA, GLI element; actives raise or lower the signal. The method in brief:
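HepG2 cells transiently transfected with cis-promoter multiplexed reporter units report endogenous transcription factor activity. After 24 h chemical exposure, reporter mRNA was quantified by RT-PCR, 6-FAM labelling, HpaI digestion and capillary electrophoresis, with bidirectional fitting against DMSO.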

A short description of experiment [16]: ATG_ISRE_CIS: Attagene CIS-FACTORIAL HepG2 Assay for human Interferon Regulatory Factor 1 (IRF1) binding to an Interferon-Stimulated Response Element (ISRE) (AID 2282948). Conditions: HepG2 ISRE cis-reporter (Attagene), mRNA transcription readout; actives raise or lower the signal. The method in brief: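 Uses HepG2 liver cells transfected with cis-regulated reporters and measures mRNA 24 h post-dosing through RT-PCR, primer-extension labelling and capillary electrophoresis, with DMSO as negative control.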

In experiment [17] the target is Bile acid receptor (Homo sapiens) (UniProt Q96RI1). Kind of experiment: ATG_IR1_CIS: Attagene CIS-FACTORIAL HepG2 Assay for human Nuclear Receptor Subfamily 1 Group H Member 4 (NR1H4), IR1 submotif (AID 2282946). The following applies: IR1 reporter transcription, actives raise or lower the signal. The method in brief: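 Readout: reporter transcript levels by RT-PCR with fluorescent capillary electrophoresis, from HepG2 cells transiently transfected with multiplexed cis-regulated reporters and dosed 24 h. Gain- or loss-of-signal fitted versus DMSO negative control.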
Chain of Bile acid receptor (Homo sapiens) (Q96RI1 whole entry, looked up): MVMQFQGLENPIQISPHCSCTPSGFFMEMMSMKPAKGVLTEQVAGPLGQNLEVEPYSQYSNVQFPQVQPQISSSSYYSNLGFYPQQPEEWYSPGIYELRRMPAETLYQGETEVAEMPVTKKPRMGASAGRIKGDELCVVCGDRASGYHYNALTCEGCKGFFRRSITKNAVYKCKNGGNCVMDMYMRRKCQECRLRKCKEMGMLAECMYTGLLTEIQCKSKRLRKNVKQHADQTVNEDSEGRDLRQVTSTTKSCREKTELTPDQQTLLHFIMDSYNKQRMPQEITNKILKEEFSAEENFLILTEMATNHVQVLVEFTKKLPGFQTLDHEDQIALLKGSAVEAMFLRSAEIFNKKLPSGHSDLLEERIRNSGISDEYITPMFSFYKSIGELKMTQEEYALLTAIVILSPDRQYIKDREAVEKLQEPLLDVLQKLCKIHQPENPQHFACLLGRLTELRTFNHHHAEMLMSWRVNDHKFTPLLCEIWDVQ

Experiment [18] can be described thus: ATG_GRE_CIS: Attagene CIS-FACTORIAL HepG2 Assay for human Glucocorticoid Response Elements (GRE) (AID 2282947). The following applies: HepG2 GRE cis-reporter, Attagene multiplex mRNA; actives raise or lower the signal. The method in brief:
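Cells (HepG2) bearing transfected cis-promoter reporter transcription units were treated with chemical for 24 hours. Reporter mRNA was measured via RT-PCR with capillary electrophoresis, and activity was fitted in both directions relative to DMSO.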

Experiment [19] can be described thus: ATG_Ets_CIS: Attagene CIS-FACTORIAL HepG2 Assay for human Erythroblast Transformation Specific (ETS) (AID 2282941). Conditions: HepG2 ETS cis-reporter transcription, actives raise or lower the signal. The method in brief:
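Bidirectional fit versus DMSO of reporter mRNA signal, detected by RT-PCR and capillary electrophoresis in HepG2 cells transiently transfected with cis-element reporters and dosed 24 h.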

Calls of active or inactive are those of the source. Rule for the calls: active = hit-call score of the fitted dose curve at least 0.9, where 1 is the maximum; inactive = score below 0.9.

Chain of Transcription factor E2F1 (Homo sapiens) (Q01094 whole entry, looked up): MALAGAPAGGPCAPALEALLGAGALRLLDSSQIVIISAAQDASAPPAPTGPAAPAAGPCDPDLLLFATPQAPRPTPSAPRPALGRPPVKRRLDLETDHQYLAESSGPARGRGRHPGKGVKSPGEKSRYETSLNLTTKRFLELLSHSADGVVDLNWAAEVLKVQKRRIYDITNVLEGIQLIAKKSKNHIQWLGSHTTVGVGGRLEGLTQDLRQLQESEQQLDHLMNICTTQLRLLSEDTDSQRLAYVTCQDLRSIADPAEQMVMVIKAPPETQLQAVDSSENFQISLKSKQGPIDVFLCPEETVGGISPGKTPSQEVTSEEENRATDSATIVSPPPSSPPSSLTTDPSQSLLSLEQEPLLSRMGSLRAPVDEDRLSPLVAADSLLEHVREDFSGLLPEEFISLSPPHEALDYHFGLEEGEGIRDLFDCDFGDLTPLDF
Chain of Hepatocyte nuclear factor 3-beta (Homo sapiens) (Q9Y261 whole entry, looked up): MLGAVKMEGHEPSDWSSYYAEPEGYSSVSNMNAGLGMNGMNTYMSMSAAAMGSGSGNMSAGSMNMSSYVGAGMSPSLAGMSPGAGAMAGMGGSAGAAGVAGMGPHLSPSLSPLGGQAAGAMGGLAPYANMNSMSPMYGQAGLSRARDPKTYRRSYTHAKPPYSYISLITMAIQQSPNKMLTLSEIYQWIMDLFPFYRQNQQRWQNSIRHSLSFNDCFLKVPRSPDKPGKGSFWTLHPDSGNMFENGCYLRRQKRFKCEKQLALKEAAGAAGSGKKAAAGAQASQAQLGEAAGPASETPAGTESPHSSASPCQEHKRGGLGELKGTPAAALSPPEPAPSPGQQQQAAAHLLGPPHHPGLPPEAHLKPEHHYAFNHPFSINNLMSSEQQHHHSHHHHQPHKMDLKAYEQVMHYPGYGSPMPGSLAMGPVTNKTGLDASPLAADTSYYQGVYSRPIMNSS

Usually AC50 stands for the midpoint of the concentration-response curve, whichever way the signal moves. Regarding `Nc1ccc(-c2ccccc2)cc1`, the result in [1], in [2], in experiment [3], in experiment [4], in experiment [5] and in [6] was inactive. The result in experiment [7], in [8], in experiment [9], in [10], in experiment [12] and in experiment [13] was inactive. Besides, the compound was classed as inactive in [14], in [15] and in [16]. For the same compound, the half-maximal activity concentration (AC50) in experiment [11] was 32 µM (active).
Regarding `C#C[C@]1(O)CC[C@H]2[C@@H]3CCC4=CC(=O)CC[C@]4(C)[C@H]3CC[C@@]21C`, the outcome in experiment [1], in experiment [2], in experiment [3], in [4], in experiment [5] and in experiment [6] was inactive. The result in experiment [7], in experiment [8], in experiment [9], in [10], in [12] and in experiment [13] was inactive. The compound was classed as inactive in experiment [14], in experiment [15], in experiment [17], in experiment [18] and in experiment [16].
Consider `N#Cc1cccnc1`, for which the compound was called inactive in experiment [1], in [2], in [3], in [4], in [5] and in [6]. Also, the result in experiment [7], in experiment [8], in [9], in experiment [12], in experiment [13] and in [14] was inactive. For the same compound, the outcome in [15], in experiment [17], in [18] and in [16] was inactive.
With `O=C1C[C@@H]2OCC=C3CN4CC[C@]56c7ccccc7N1[C@H]5[C@H]2[C@H]3C[C@H]46`, the result in experiment [1], in experiment [2], in experiment [3], in [4], in [5] and in [6] was inactive. For the same compound, the outcome in experiment [7], in [8], in experiment [9], in [10], in experiment [19] and in experiment [12] was inactive. In addition, the call in experiment [13], in [14], in [15] and in [16] was inactive.
With `O=C(O)c1cc(I)cc(I)c1I`, the result in experiment [1], in [3], in [4], in [5], in experiment [6] and in experiment [7] was inactive. Further, the result in experiment [8], in experiment [19], in [12], in experiment [13], in experiment [14] and in [15] was inactive. The call in experiment [17] and in [16] was inactive. The figures for the half-maximal activity concentration (AC50) in experiment [2] and in [11] were 40.8 µM (active) and 27.8 µM (active), respectively.
